Bioassay records as filed in PubChem.
LASV entry inh: blocks Lassa virus binding to or entry into cells. 300,000 compounds, 1.2% hits. Lassa virus pseudotype entry inhibition, cell reporter. Potency, µM (doses to about 37.9 µM), without a hit: at the top dose activity change, negative = inhibition, hits mostly inhibitors; calls by dose curve; tested in HEK293 cells; further: potency means the concentration at half of the fitted maximal effect; nearly all actives have a fitted effect of over 50% in size
Vaccinia Venus: inhibitors of vaccinia virus (Venus reporter); Potency, µM (highest dose often 36.5 µM), inactives show at the top dose activity change, negative = inhibition, usual class: inhibitors; 330,000 compounds, 0.46% hits; Vaccinia virus Venus reporter expression, fluorescence; AID 720580; calls by dose curve; tested in A549 cells; further: potency means the concentration at half of the fitted maximal effect; nearly all actives have a fitted effect of over 30% in size
Marburg entry inh: Marburg virus entry inhibition | 300,000 compounds, 1.8% hits | Potency, µM (doses to about 37.8 µM), inactives show at the top dose activity change, negative = inhibition, hits mostly inhibitors | Marburg virus pseudotyped entry inhibition, cell reporter; calls by dose curve; tested in HEK293 cells; further: potency means the concentration at half of the fitted maximal effect
HCMV antiviral: blocks human cytomegalovirus replication | activity change, negative = inhibition, % at 57.5 µM | HFF cells, HCMV-luciferase reporter, 72 h; stronger effect = lower value | 410,000 compounds, 4.5% hits; in the data active means activity change below about -60%; inconclusive means no clear call, values can overlap the other calls; inactive means above about -39%
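Luciferase read-out from HCMV-luciferase-infected HFFs (MOI 1 PFU/cell) 72 h post infection at 37C; compounds added after 16 h cell attachment; activity normalized between buffer-only basal and Salinomycin (10uM) inhibitor controls.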
FMDV antiviral: blocks foot and mouth disease virus | FMDV antiviral cell-based qHTS | AID 1159524 | Potency, µM (series often up to 57.9 µM), for the others: at the highest dose activity change, negative = inhibition, usual class: inhibitors | 410,000 compounds, 1.2% hits; calls by dose curve; tested in HEK293T cells; further: read-out not given here; potency means the concentration at half of the fitted maximal effect; nearly all actives have a fitted effect of over 45% in size
VACV mCherry inh: vaccinia inhibition (mCherry reporter). Vaccinia virus mCherry reporter infection, fluorescence. Potency, µM (highest dose often 36.5 µM), for inactives: top-dose activity change, negative = inhibition, hits mostly inhibitors. 310,000 compounds, 0.63% hits. AID 720579; calls by dose curve; tested in A549 cells; further: potency means the concentration at half of the fitted maximal effect; nearly all actives have a fitted effect of over 35% in size
An asterisk follows results filed as active; i = inactive; ? = inconclusive; · = no result given; + = active, no number; [ ] = another dose, or the depositor's remark. Rows were chosen to be rich in hits. Some 6.5% of all compounds tested hit in one or more screens of this group. On the % scale 0 is the no-effect control and ±100 the full control effect.

SMILES	LASV entry inh	Vaccinia Venus	Marburg entry inh	HCMV antiviral	FMDV antiviral	VACV mCherry inh
COC(=O)/C=C1\OC(C)c2ccccc21 (stereo not given)	·	·	·	84	·	·
Cn1cnnc1Sc1nc([N+](=O)[O-])nn1C	·	·	·	-6	4%	·
N#CC1=C(c2ccccc2)/C(=C/c2ccccc2)OC1=O	-25%	-1%	?	-106*	6.3µM*	i
S=C(Nc1ccccc1)N1CCOCCOCCN(C(=S)Nc2ccccc2)CCOCCOCC1	17%	-19%	5.6µM*	20	-8%	i
O=C1CCC[C@H]2[C@@H](Cc3ccccc3)[C@@H](NCc3ccccc3)CC[C@]23CCCN13	·	·	·	-21	·	·
Clc1ccc(-c2cn3nc4c(nc3n2)CCCC4)cc1	0.71µM*	-10%	?	?	11µM*	·
COc1cc(C2CC(=O)c3cnc(N4CCN(CCO)CC4)nc3C2)cc(OC)c1OC (stereo not given)	-21%[46.1 µM]	2%	-9%[46.1 µM]	8	-7%	-5%
Cc1cc(S(=O)(=O)NCCCn2ccnc2)c(C)cc1Cl	5%[46.1 µM]	-13%	-12%[46.1 µM]	-12	27%	i
COc1ccc2c(c1)C(=O)[C@H](OC(=O)Nc1ccc(OC(F)F)cc1)[C@@H](c1ccc(OC)c(Br)c1)O2	·	·	4%[14.2 µM]	·	·	·
Cc1ccc(S(=O)(=O)NCc2ccc(C(=O)N3CCN(c4ccccn4)CC3)cc2)cc1	-24%	-25%	?	-26	?	-26%
CC(=O)Nc1ccc(S(=O)(=O)Nc2nccc(C)n2)cc1	·	·	·	21	0%	·
O=C(Nc1ccc(S(=O)(=O)N2CCOCC2)cc1)c1ccc(S(=O)(=O)N2CCOCC2)cc1	28%[46.1 µM]	-7%	4%[46.1 µM]	-39	-18%	-21%
CCOc1ccc(S(=O)(=O)Nc2cc(OC)ccc2OC)cc1	?	?	?	-64*	-13%	-22%
CC(=O)OC1CC(OC(C)=O)[C@]2(C)C(CC(OC(C)=O)[C@]3(C)C2CC[C@@]2(C)C(c4ccoc4)C[C@H]4O[C@]432)C1(C)C (stereo not given in full)	·	-19%	·	·	19%	-23%
O=C(N/N=C/C(Br)=C/c1ccccc1)c1cnccn1	?	-25%	?	-61*	25%	-21%
COc1ccc(C(=O)c2c(C)oc3ccc(O)c(CN4CCOCC4)c23)cc1	?	·	21µM*	-34	17%	·
Cc1[nH]nc2c1C1(C(=O)N(Cc3ccc(Cl)cc3)c3ccccc31)C(C#N)=C(N)O2 (stereo not given)	-15%	-20%	-24%	-70*	·	-14%
COc1ccc(C(=O)NCC2Cc3c(F)ccc(-c4nc(C)cnc4C)c3O2)cc1F (stereo not given)	·	2%	·	·	-5%	-6%
Cc1cc(C)nc(NN=C(c2ccccc2)c2ccccc2)n1	?	-10%	10µM*	?	-14%	-1%
O=C(N1CCCCC1)N1CCC[C@@H]1c1noc2ccccc12	·	·	·	-20	·	·
CC[C@@H]1CCCCN1c1nc(-c2ccncc2)nc2ccccc12	·	·	9.2µM*	·	·	·
Cc1nnc2nc(N)[nH]n2c1=O	·	·	·	57	·	·
COc1cc2cc(CN(CCCN3CCOCC3)C(=O)Nc3ccc(F)cc3)c(=O)[nH]c2cc1OC	·	-17%	·	-28	3%	i
CCOC(=O)C1CCCN(c2nc(C)nc3c2oc2ccccc23)C1 (stereo not given)	?	·	?	3	22µM*	·
Cc1ccc(C(C)C)c(O)c1C(=O)O	·	-15%	·	-63*	-13%	-9%
SMILES	LASV entry inh	Vaccinia Venus	Marburg entry inh	HCMV antiviral	FMDV antiviral	VACV mCherry inh
Cc1cc(NC(=O)COc2ccc(N(C)S(=O)(=O)c3ccccc3)cc2)no1	-6%	-2%	3%	8	-21%	-7%
CC(=NNC(=S)N1CCCCC1)c1ccccn1	·	10µM*	·	-98*	?	4.5µM*
CCCCC#Cc1nc(NC)c2ncn([C@@H]3O[C@H](CO)[C@@H](O)[C@H]3O)c2n1	?	·	9%	·	·	·
Cn1ccnc1SCC(=O)Nc1cc(Cl)ccc1Cl	0%[46.1 µM]	9%	?	8	46%	9%
O=C(C1CCCN(c2ncnc3c2nc2n3CCCCC2)C1)N1CCN(c2cccc(Cl)c2)CC1 (stereo not given)	·	·	·	-29	?	·
Cn1c(CSCc2ccc(Cl)c(Cl)c2)n[nH]c1=S	?	-24%	11%	-67*	?	?
COc1ccccc1N1CCN(C(=O)Cn2ncc3c2-c2cc(C)ccc2OC3)CC1	·	-5%	2%[46.1 µM]	-39	-22%	-12%
COC(=O)c1cc(CNC(=O)c2ccc3ncccc3c2)cc(NC(=O)c2ccccc2Cl)c1	·	-6%	·	·	3%	-1%
COc1ccccc1N(CC(=O)Nc1cc(C)on1)S(=O)(=O)c1ccc(Cl)cc1	?	-21%	?	-69*	-12%	·
C=CCN1C(=O)C(Cc2ccc(OCC)cc2)S/C1=N\N=C\c1cccs1 (stereo not given)	11µM*	1%	-27%	30	-15%	·
CCCCCn1ccc(=N)cc1	-29%	?	-29%	-73*	-6%	·
Cc1ccc(/C=C/c2nnc(-c3cccs3)o2)cc1	10µM*	-9%	12µM*	16	·	-13%
COc1ccc(CC2S/C(=N/N=C/c3ccccc3O)NC2=O)cc1 (stereo not given)	·	0%	·	?	-8%	?
c1cncc(OC2CCN(Cc3ccc4c(c3)CN(Cc3ccc5c(c3)OCO5)CCO4)CC2)c1	·	-8%	·	·	?	-7%
COCC1CN(CCc2ccc(F)cc2)S(=O)(=O)c2c(OCCN3C(=O)[C@@H]4[C@H](C3=O)[C@@H]3C=C[C@H]4C3)cccc2O1 (stereo not given in full)	·	·	·	3	·	·
CN(CC(=O)Nc1ccccc1Br)CC(=O)Nc1ccccc1-c1ccccc1	·	·	·	-18	-28%	·
CC(=O)O[C@H]1C(=O)[C@@]2(C)[C@H]([C@H](OC(=O)c3ccccc3)[C@]3(O)C[C@H](OC(=O)[C@H](O)C(NC(=O)c4ccccc4)c4ccccc4)C(C)=C1C3(C)C)[C@]1(OC(C)=O)CO[C@@H]1C[C@@H]2O (stereo not given in full)	·	-25%	·	-83*	-29%	?
Cc1cc(NC(=O)c2cc(-c3ccccc3C)nc3ccccc23)no1	-21%	-5%	-28%	-74*	-9%	-10%
CSc1ccc(/C=N/Nc2nc(C)cc(C)n2)cc1	7.1µM*	-6%	4%	?	10%	i
COc1ccc2ncn(-c3cc(OC(C)c4ccccc4C(F)(F)F)c(C(N)=O)s3)c2c1 (stereo not given)	0.22µM*	·	·	·	·	·
O=C(c1ccccc1)N1CCc2ccccc21	4%	-17%	13%	6	-4%	-16%
CC(=O)c1c(C)n(-c2cccc(Cl)c2)c2ccc(O)cc12	-9%[46.1 µM]	?	?	-68*	-14%	?
CC1(c2ccccc2)CC(C)(C)N(C(=O)c2cccc(Cl)c2)c2ccccc21 (stereo not given)	-19%[46.1 µM]	-7%	·	-72*	3%	-9%
O=C(CCl)N1c2ccccc2SCC1c1ccccc1 (stereo not given)	?	-20%	?	-98*	28µM*	-27%
CCc1ccc(C(=O)Nn2c(C)nc3ccccc3c2=O)cc1	·	·	·	85	4%	·
